Data on 20 molecules can be found in PubChem BioAssay (NCATS).

SMILES strings stand for the structures. Records with an inconclusive call do not appear. Active and inactive are the calls of the source. Unless noted, the call rests on the fitted dose curve; in most records, active means well fitted curve in the direction sought with a large enough effect; inconclusive means small, poorly fitted or top-dose-only effect, or another doubt; inactive means no such curve, though single readings can be large; an effect the other way counts as inactive or inconclusive.

Assay [1] can be described thus: qHTS for Inhibitors of the Functional Ribonucleoprotein Complex (vRNP) of Lassa (LASV) Arenavirus: LASV Primary Screen - GLuc reporter signal (AID 1347082; calls by dose curve; tested in HEK293 reporter line; further: nearly all actives have a fitted effect of over 60% in size; further: potency means the concentration at half of the fitted maximal effect).
Assay [2] in a line: qHTS for Inhibitors of the Functional Ribonucleoprotein Complex (vRNP) of Lassa (LASV) Arenavirus: Viability assay - alamar blue signal for LASV Primary Screen (AID 1347083; calls by dose curve; tested in HEK293 reporter line; further: nearly all actives have a fitted effect of over 80% in size; further: potency means the concentration at half of the fitted maximal effect). (In general: Quantitative high-throughput screening tests each substance at several concentrations.)
Assay [3] in a line: qHTS for Inhibitors of the Functional Ribonucleoprotein Complex (vRNP) of Lymphocytic Choriomeningitis Arenaviruses (LCMV): Viability assay - alamar blue signal for LCMV Primary Screen (AID 1347085; calls by dose curve; tested in HEK293 reporter line; further: nearly all actives have a fitted effect of over 80% in size; further: potency means the concentration at half of the fitted maximal effect).
The target of assay [4] is Nucleoprotein (Lymphocytic choriomeningitis virus (strain Armstrong)) (UniProt P09992). The assay can be described thus: qHTS for Inhibitors of the Functional Ribonucleoprotein Complex (vRNP) of Lymphocytic Choriomeningitis Arenaviruses (LCMV): LCMV Primary Screen - GLuc reporter signal (AID 1347086; calls by dose curve; further: nearly all actives have a fitted effect of over 70% in size; further: potency means the concentration at half of the fitted maximal effect).
Assay [5] is described as follows: qHTS of pediatric cancer cell lines to identify multiple opportunities for drug repurposing: Primary screen for TC32 cells (AID 1347089). Further: nearly all actives have a fitted effect of over 60% in size. The procedure, abridged:
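In the primary qHTS, MIPE compounds were tested at 11 concentrations (0.78 nM to 46 µM) and NPC compounds at 8 (0.59 nM to 46 µM) on TC32 cells for 48 h. CellTiter-Glo luminescence gave viability.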

A short description of assay [6]: qHTS of pediatric cancer cell lines to identify multiple opportunities for drug repurposing: Primary screen for DAOY cells (AID 1347090). Further: series mostly up to about 46 µM; nearly all actives have a fitted effect of over 55% in size. The method, boiled down: (§1)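 Cell viability, CellTiter-Glo luminescence; 500-1,000 cells/well, 8- or 11-point titration, 48 h compound exposure at 37 degrees C, 5% CO2. Controls: DMSO neutral, bortezomib 2.3 µM final as positive.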

Assay [7] can be described thus: qHTS of pediatric cancer cell lines to identify multiple opportunities for drug repurposing: Primary screen for SJ-GBM2 cells (AID 1347091). The procedure, abridged:
as §1

Assay [8] is described as follows: qHTS of pediatric cancer cell lines to identify multiple opportunities for drug repurposing: Primary screen for A673 cells (AID 1347092). Further: nearly all actives have a fitted effect of over 45% in size. The procedure, abridged: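 48 h compound exposure, A673, 500-1,000 cells/well, 37 degrees C/5% CO2. MIPE: 11-point, 0.78 nM-46 µM; NPC: 8-point, 0.59 nM-46 µM (final). Readout CellTiter-Glo luminescence after 15 min RT.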
Assay [9] in a line: qHTS of pediatric cancer cell lines to identify multiple opportunities for drug repurposing: Primary screen for SK-N-MC cells (AID 1347093). Further: series mostly up to about 46 µM. The method, boiled down: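 Metabolically active cells were quantified by ATP-dependent luminescence (CellTiter-Glo, 15 min at room temperature) following 48 h treatment. Cells had been plated at 500-1,000 per well and settled for 5 h beforehand.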

Assay [10] can be described thus: qHTS of pediatric cancer cell lines to identify multiple opportunities for drug repurposing: Primary screen for BT-37 cells (AID 1347094). Further: series mostly up to about 57 µM. The procedure, abridged: (§2)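 Phenotypic viability qHTS, 48 h compound exposure, CellTiter-Glo luminescence read-out; multi-concentration dosing so that potency and efficacy derive directly from the primary screen's curves.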
The nature of assay [11]: qHTS of pediatric cancer cell lines to identify multiple opportunities for drug repurposing: Primary screen for NB-EBc1 cells (AID 1347095). The procedure, abridged:
as §2

The nature of assay [12]: qHTS of pediatric cancer cell lines to identify multiple opportunities for drug repurposing: Primary screen for U-2 OS cells (AID 1347096). Further: nearly all actives have a fitted effect of over 50% in size. The method, boiled down: (§3)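 Cells (500-1,000/well) rested 5 h, then received compounds for 48 h; metabolically active cells were measured by CellTiter-Glo luminescence. Final concentrations spanned up to 46 µM (MIPE, 11-point) or 0.59 nM-46 µM (NPC, 8-point) in primary screens, 11-point in follow-ups.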

Assay [13] is described as follows: qHTS of pediatric cancer cell lines to identify multiple opportunities for drug repurposing: Primary screen for Saos-2 cells (AID 1347097). Further: nearly all actives have a fitted effect of over 40% in size. The method, boiled down: as §2
A short description of assay [14]: qHTS of pediatric cancer cell lines to identify multiple opportunities for drug repurposing: Primary screen for SK-N-SH cells (AID 1347098). Further: nearly all actives have a fitted effect of over 65% in size. The procedure, abridged: as §3
Assay [15] is described as follows: qHTS of pediatric cancer cell lines to identify multiple opportunities for drug repurposing: Primary screen for NB1643 cells (AID 1347099). Further: nearly all actives have a fitted effect of over 50% in size. The method, boiled down: as §2
A short description of assay [16]: qHTS of pediatric cancer cell lines to identify multiple opportunities for drug repurposing: Primary screen for LAN-5 cells (AID 1347100). The procedure, abridged:
as §3

Assay [17] is described as follows: qHTS of pediatric cancer cell lines to identify multiple opportunities for drug repurposing: Primary screen for BT-12 cells (AID 1347101). Further: nearly all actives have a fitted effect of over 25% in size. The method, boiled down:
as §3

A short description of assay [18]: qHTS of pediatric cancer cell lines to identify multiple opportunities for drug repurposing: Primary screen for Rh18 cells (AID 1347102). Further: nearly all actives have a fitted effect of over 65% in size. The method, boiled down:
as §3

Assay [19] can be described thus: qHTS of pediatric cancer cell lines to identify multiple opportunities for drug repurposing: Primary screen for OHS-50 cells (AID 1347103). Further: nearly all actives have a fitted effect of over 40% in size. The procedure, abridged: as §3

Nucleoprotein (Lymphocytic choriomeningitis virus (strain Armstrong)), sequence (P09992 whole entry, looked up): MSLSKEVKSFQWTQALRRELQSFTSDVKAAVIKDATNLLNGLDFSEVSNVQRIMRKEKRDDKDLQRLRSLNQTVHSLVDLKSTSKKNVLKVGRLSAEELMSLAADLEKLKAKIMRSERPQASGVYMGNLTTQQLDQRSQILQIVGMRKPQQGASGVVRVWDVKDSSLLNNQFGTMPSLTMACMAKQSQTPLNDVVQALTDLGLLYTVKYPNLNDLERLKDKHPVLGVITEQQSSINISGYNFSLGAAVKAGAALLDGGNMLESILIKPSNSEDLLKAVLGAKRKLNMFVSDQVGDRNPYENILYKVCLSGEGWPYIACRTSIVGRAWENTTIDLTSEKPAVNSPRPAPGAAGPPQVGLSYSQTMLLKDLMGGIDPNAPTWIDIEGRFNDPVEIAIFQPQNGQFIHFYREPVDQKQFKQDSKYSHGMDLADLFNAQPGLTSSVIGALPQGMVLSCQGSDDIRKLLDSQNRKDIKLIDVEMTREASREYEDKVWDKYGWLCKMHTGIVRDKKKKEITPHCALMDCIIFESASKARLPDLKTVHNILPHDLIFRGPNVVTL

As to `O=c1cc(-c2ccccc2)oc2ccccc12`, the Potency result in assay [1], in assay [2], in [3] and in assay [4] was “inactive” each time.

In the case of `S=C(NCc1ccc2c(c1)OCO2)N1CCN(c2ncnc3c2oc2ccccc23)CC1`, the Potency entry in assay [1], in [2], in [3] and in assay [4] was “inactive” each time.

Regarding `OCCCBr`, the Potency result in assay [1], in assay [2], in [3], in assay [4], in assay [5] and in assay [6] was “inactive” each time. Further, the Potency result in assay [7], in assay [8], in [9], in assay [10], in [11] and in assay [12] was “inactive” in each case. The Potency entry in assay [13], in assay [14], in assay [15], in [16], in assay [17] and in assay [18] was “inactive” throughout. Further, in [19], the Potency result was “inactive”.

With `Nc1ccc(Cl)cc1`, the Potency entry in [1], in [2], in assay [3], in assay [4], in assay [5] and in assay [6] was “inactive” each time. In addition, the Potency result in [7], in assay [8], in assay [9], in assay [10], in assay [11] and in assay [12] was “inactive” in each case. The Potency entry in [13], in [14], in assay [15], in assay [16], in assay [17] and in [18] was “inactive” in each case. Moreover, the Potency result in assay [19] is “inactive”.

Regarding `CC1=C(CO)C(=O)O[C@@H]([C@@H](C)[C@H]2CC[C@H]3[C@@H]4C[C@H]5O[C@]56[C@@H](O)C=CC(=O)[C@]6(C)[C@@H]4CC[C@]23C)C1`, the Potency in assay [1] was 863 nM (active); in assay [2], 3060 nM (active); in assay [3], 3850 nM (active); in [4], 1530 nM (active).

Turning to `COCCOCCO`, the Potency entry in assay [1], in [2], in assay [3], in assay [4], in assay [5] and in [6] was “inactive” throughout. Besides, the Potency result in [7], in assay [8], in assay [9], in assay [10], in assay [11] and in [12] was “inactive” each time. Further, the Potency entry in assay [13], in assay [14], in [15], in assay [16], in assay [17] and in assay [18] was “inactive” in each case. Also, the Potency result in assay [19] is “inactive”.

As to `COc1ccc2cc(CCC(C)=O)ccc2c1`, the Potency result in assay [1], in assay [2], in assay [3] and in [4] was “inactive” each time.

As for `C[N+]1(C)C2CC(OC(=O)[C@H](CO)c3ccccc3)CC1C1OC12` (stereo partly drawn), the Potency entry in [1], in assay [2], in [3] and in assay [4] was “inactive” in each case.

As for `NCCS`, the Potency result in assay [1], in assay [2], in [3] and in assay [4] was “inactive” in each case.

In the case of `C[C@]12C[C@H](O)[C@H]3[C@@H](CCC4=CC(=O)CC[C@@]43C)[C@@H]1CC[C@@H]2C(=O)CO`, the Potency result in [1], in assay [2], in assay [3] and in [4] was “inactive” throughout.

Turning to `CNC(=O)c1ccc(N2C(=S)N(c3ccc(C#N)c(C(F)(F)F)c3)C(=O)C2(C)C)cc1F`, the Potency result in [1], in assay [2], in [3] and in [4] was “inactive” each time.

For `CC1(C)SCCN(S(=O)(=O)c2ccc(OCC#CCO)cc2)[C@@H]1C(=O)NO`, the Potency result in assay [1], in [2], in assay [3] and in assay [4] was “inactive” in each case.

`Oc1c(I)cc(I)c2cccnc12`: the Potency result in [1], in assay [2], in assay [3] and in assay [4] was “inactive” each time.

In the case of `CC[N+]1(CCOC(=O)C(O)(c2ccccc2)c2ccccc2)CCCCC1`, the Potency result in assay [1], in assay [2], in assay [3], in [4], in [5] and in assay [6] was “inactive” throughout. Also, the Potency entry in assay [7], in assay [8], in assay [9], in [10], in assay [11] and in assay [12] was “inactive” in each case. Further, the Potency result in assay [13], in assay [14], in [15], in assay [16], in assay [17] and in assay [18] was “inactive” in each case. In assay [19], the Potency entry was “inactive”.

As to `O=C(Nc1ccc(OC(F)(F)F)cc1)c1sccc1NCc1ccnc2ccccc12`, the Potency entry in [1], in assay [2], in assay [3] and in assay [4] was “inactive” each time.

Turning to `CCCCOCCOc1nc(-c2ccc(C(=O)O)c(F)c2)sc1C`, the Potency entry in [1], in assay [2], in [3] and in assay [4] was “inactive” throughout.

For `C[C@H]([C@H](O)CCC(C)(C)O)[C@H]1CC[C@@]2(O)C3=CC(=O)[C@@H]4C[C@@H](O)[C@@H](O)C[C@]4(C)[C@@H]3CC[C@]12C`, the Potency result in [1], in assay [2], in [3], in assay [4], in assay [5] and in assay [6] was “inactive” throughout. Further, the Potency result in assay [7], in assay [8], in assay [9], in assay [10], in assay [11] and in assay [12] was “inactive” each time. The Potency entry in assay [13], in assay [14], in [15], in assay [16], in [17] and in assay [18] was “inactive” in each case. For the same molecule, the Potency entry in assay [19] was “inactive”.

For `CN(C)c1ccc(C2Nc3ccc4ccccc4c3C3=C2C(=O)CC(C)(C)C3)cc1Br` (stereo not drawn), the Potency entry in assay [1], in assay [2], in assay [3] and in assay [4] was “inactive” throughout.

For `CCOc1ccc(Cc2cc([C@@H]3O[C@H](CO)[C@@H](O)[C@H](O)[C@@H]3O)ccc2Cl)cc1`, the Potency result in assay [1], in assay [2], in assay [3] and in [4] was “inactive” each time.

Turning to `CCOCCOC(C)=O`, the Potency entry in [1], in assay [2], in assay [3], in assay [4], in assay [5] and in assay [6] was “inactive” each time. The Potency entry in assay [7], in assay [8], in assay [9], in [10], in assay [11] and in [12] was “inactive” in each case. Also, the Potency result in assay [14], in assay [15], in assay [16], in [18] and in assay [19] was “inactive” throughout.
